PubChem BioAssay (NCATS)
Results filed as inconclusive are left out. Where a call stands in place of a potency, no number is given. Unmarked numbers belong to inactive results. The source made the active and inactive calls. Calls come from the whole dose curve; as a rule, active = well fitted curve in the direction sought with a large enough effect; inconclusive = small, poorly fitted or top-dose-only effect, or another doubt; inactive = no such curve, though single readings can be large; an effect the other way counts as inactive or inconclusive.

How the values were obtained:
[1] = Quantitative highthroughput screen to assess conditional lethalithy of NOMO1 cells grown in RPMI1640 with untreated serum (RPMI+s) (AID 1963876); note: nearly all actives have a fitted effect of over 35% in size; note: potency is the fitted concentration of half-maximal effect
Summary of the method: (§1)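 Each medium arm—HPLM with 10% dialyzed FBS, or RPMI1640 with 5 mM glucose and 10% untreated or dialyzed FBS—was screened against an 11-point, 3-fold compound titration for 48 h at 37 °C, with CellTiter-Glo luminescence as endpoint.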

[2] = Quantitative highthroughput screen to assess conditional lethalithy of NOMO1 cells grown in RPMI1640 with dialyzed fetal bovine serum (RPMI+ds) (AID 1963877); note: nearly all actives have a fitted effect of over 30% in size; note: potency is the fitted concentration of half-maximal effect; for viability: series mostly up to about 46 µM
Summary of the method: as §1

[3] = Quantitative highthroughput screen to assess conditional lethalithy of NOMO1 cells grown in Human Plasma-Like Medium with dialyzed fetal bovine serum (HPLM+ds) (AID 1963878); note: nearly all actives have a fitted effect of over 35% in size; note: potency is the fitted concentration of half-maximal effect
Summary of the method: as §1

[4] = Quantitative highthroughput screen to assess conditional lethalithy of P12 Ichikawa cells grown in Human Plasma-Like Medium with dialyzed fetal bovine serum (HPLM+ds) (AID 1963879); conditions: Potency: viability; note: nearly all actives have a fitted effect of over 35% in size; note: potency is the fitted concentration of half-maximal effect; for viability: series mostly up to about 46 µM
Summary of the method: as §1

[5] = Quantitative highthroughput screen to assess conditional lethalithy of P12 Ichikawa cells grown in RPMI1640 with dialyzed fetal bovine serum (RPMI+ds) (AID 1963880); conditions: Potency: P12-Ichikawa viability; note: nearly all actives have a fitted effect of over 35% in size; note: potency is the fitted concentration of half-maximal effect
Summary of the method: as §1

[6] = Quantitative highthroughput screen to assess conditional lethalithy of P12 Ichikawa cells grown in RPMI1640 with untreated serum (RPMI+s) (AID 1963881); conditions: Potency: viability; note: nearly all actives have a fitted effect of over 35% in size; note: potency is the fitted concentration of half-maximal effect; for viability: series mostly up to about 46 µM
Summary of the method: as §1

[7] = Quantitative highthroughput screen to assess conditional lethalithy of SEM cells grown in RPMI1640 with dialyzed fetal bovine serum (RPMI+ds) (AID 1963884); note: nearly all actives have a fitted effect of over 35% in size; note: potency is the fitted concentration of half-maximal effect; for viability: series mostly up to about 46 µM
Summary of the method: as §1

[8] = Quantitative highthroughput screen to assess conditional lethalithy of SEM cells grown in RPMI1640 with unreated serum (RPMI+s) (AID 1963883); note: nearly all actives have a fitted effect of over 35% in size
Summary of the method: as §1

[9] = Quantitative highthroughput screen to assess conditional lethalithy of SEM cells grown in Human Plasma-Like Medium with dialyzed fetal bovine serum (HPLM+ds) (AID 1963882); note: nearly all actives have a fitted effect of over 35% in size; note: potency is the fitted concentration of half-maximal effect; for viability: series mostly up to about 46 µM
Summary of the method: as §1

[10] = Cellular viability qHTS for adrenocortical cancer (ACC) cell line NCI-H295R (AID 1963990); note: nearly all actives have a fitted effect of over 60% in size; note: potency is the fitted concentration of half-maximal effect
Summary of the method: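 CellTiter-Glo ATP luminescence, read 48 h after compound addition, measured viability of NCI-H295R adrenocortical cells grown serum-free with ITS. Final concentrations spanned up to 46 uM. Data normalized to DMSO and doxorubicin, fitted for IC50 and maximal response.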

[11] = Cellular viability qHTS for adrenocortical cancer (ACC) cell line SW-13 (AID 1963989); conditions: SW-13 ACC cells viability, CellTiter-Glo, 48 h; activity (max response): hits give low values;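 note: cells grown in serum-free medium with ITS supplement; nearly all actives have a fitted effect of over 65% in size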
Summary of the method: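 Viability was read as CellTiter-Glo luminescence after 48 h compound treatment (up to 46 uM final) of SW-13 cells grown serum-free; titration curves were fit with a four-parameter logistic model to give IC50 and efficacy.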

SMILES	Potency [1]	Potency [2]	Potency [3]	Potency [4]	Potency [5]	Potency [6]	Potency [7]	Potency [8]	Potency [9]	Potency [10]	activity (max response) [11]
C[C@@H]1[C@H](C)CC[C@]2(C(=O)O)CC[C@]3(C)C(=CC[C@@H]4[C@@]5(C)CC[C@H](O)C(C)(C)[C@H]5CC[C@]43C)[C@@H]12	inactive	inactive	inactive	inactive	inactive	inactive	inactive				
O=C1c2c(O)cccc2[C@@H]([C@@H]2O[C@H](CO)[C@@H](O)[C@H](O)[C@H]2O)c2cc(CO)cc(O)c21	inactive	inactive	inactive	inactive	inactive	inactive	inactive	inactive			
COc1ccc(-c2cc(=O)c3c(O)cc(O[C@@H]4O[C@H](CO[C@@H]5O[C@@H](C)[C@H](O)[C@@H](O)[C@@H]5O)[C@@H](O)[C@H](O)[C@@H]4O)cc3o2)cc1O	inactive	inactive	inactive	inactive	inactive	inactive	inactive		inactive		
O=C(Nc1ccc(F)c(C(F)(F)F)c1)Nc1nnc(-c2ccncc2)s1	inactive	inactive	inactive	inactive	inactive	inactive	inactive	inactive	inactive	inactive	
CC1(C)S[C@H]2[C@H](NC(=O)[C@@H](N)c3ccc(O)cc3)C(=O)N2[C@@H]1C(=O)O	8330 nM (active)	9350 nM (active)	5260 nM (active)	7430 nM (active)	5900 nM (active)	8330 nM (active)	inactive		16600 nM (active)		
CC=C1NC(=O)[C@H]2CSSCCC=C[C@H](CC(=O)N[C@H](C(C)C)C(=O)N2)OC(=O)[C@H](C(C)C)NC1=O	41.8 nM (active)	52.6 nM (active)	37.2 nM (active)	37.2 nM (active)	37.2 nM (active)	37.2 nM (active)	37.2 nM (active)		37.2 nM (active)		
CCC(C)(C)c1ccc(CC(C)CN2C[C@@H](C)O[C@@H](C)C2)cc1 (stereo partly drawn)	inactive	inactive	inactive	inactive	inactive	inactive	inactive	inactive	inactive	18400 nM (active)	
CC(C)(O)Cn1c(NC(=O)c2ccc(-c3cn[nH]c3)s2)nc2cc(CN3CCOCC3)ccc21	4180 nM (active)	4180 nM (active)	2960 nM (active)	2350 nM (active)	2350 nM (active)	2960 nM (active)	93.5 nM (active)				
O=C(O)C1=CO[C@@H](O[C@@H]2O[C@H](CO)[C@H](O)[C@H](O)[C@H]2O)[C@@H]2C(CO)=CC[C@H]12	inactive	inactive	inactive	inactive	inactive	inactive	inactive	inactive			
O=C1C[C@@H](c2ccc(O)cc2)Oc2cc(O)cc(O)c21	inactive	inactive	inactive	inactive	inactive	inactive		inactive		inactive	-16.9%
